Records with an inconclusive call do not appear. Activity calls are given as the source filed them. Unless noted, calls follow the shape of the dose curve; as a rule, active = well fitted curve in the direction sought with a large enough effect in the repeat runs; inconclusive = weak or mixed curves; inactive = no such curve, though single readings can be large; an effect the other way counts as inactive or inconclusive.
Key:
[1] = qHTS assay to identify small molecule antagonists of the glucocorticoid receptor (GR) signaling pathway - cell viability counter screen (AID 720693); also: nearly all actives have a fitted effect of over 55% in size
[2] = qHTS assay for identifying genotoxic compounds that show differential cytotoxicity against isogenic chicken DT40 cell lines with known DNA damage response pathways - Rev3 mutant cell line (AID 743014); also: nearly all actives have a fitted effect of over 55% in size; also: potency is read from the fitted curve at half-maximal effect
[3] = qHTS assay for identifying genotoxic compounds that show differential cytotoxicity against isogenic chicken DT40 cell lines with known DNA damage response pathways - Rad54/Ku70 mutant cell line (AID 743015); also: nearly all actives have a fitted effect of over 60% in size; also: potency is read from the fitted curve at half-maximal effect
[4] = qHTS assay to identify small molecule antagonists of the androgen receptor (AR) signaling pathway - cell viability counter screen (AID 743033; also: nearly all actives have a fitted effect of over 45% in size)
[5] = target: Androgen receptor (Homo sapiens) (UniProt P10275); experiment: qHTS assay to identify small molecule antagonists of the androgen receptor (AR) signaling pathway (AID 743035; active = well fitted inhibition curve with a large enough effect in the signal ratio in the repeat runs, not every such curve was filed as active; the % refers to the signal ratio)
Summary of the method: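 HEK293 cells stably carrying UAS-beta-lactamase reporter, 2,000/well, given compounds plus R1881 agonist and incubated 16 h at 37C. LiveBLAzer B/G FRET substrate then added for 2 h at room temperature before fluorescence reading.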

[6] = target: Androgen receptor (Homo sapiens) (UniProt P10275); experiment: qHTS assay to identify small molecule agonists of the androgen receptor (AR) signaling pathway (AID 743036; active = well fitted activation curve with a large enough effect in the signal ratio in the repeat runs, with a control signal flat, not every such curve was filed as active; the % refers to the signal ratio)
Summary of the method: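 Agonist activity was scored by beta-lactamase reporter fluorescence in stably transfected HEK293 cells exposed to compounds for 16 h at 37C and 5% CO2. Substrate loading took 2 h at room temperature.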

[7] = target: Androgen receptor (Homo sapiens) (UniProt P10275); experiment: qHTS assay to identify small molecule agonists of the androgen receptor (AR) signaling pathway using the MDA cell line (AID 743040; also: nearly all actives have a fitted effect of over 20% in size; also: potency is read from the fitted curve at half-maximal effect)
Summary of the method: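 Luminescence from ONE-Glo, read after 30 min at room temperature, reflects MMTV-driven luciferase in MDA-kb2 cells (AR- and GR-responsive). Treatment lasted 16 h at 37C, 0% CO2.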

[8] = qHTS assay to identify small molecule antagonists of the androgen receptor (AR) signaling pathway using the MDA cell line - cell viability counter screen (AID 743041; also: nearly all actives have a fitted effect of over 45% in size)
Summary of the method: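 Viability counter screen run alongside the AR antagonist reporter: cells seeded 5 h before compound, R1881 added, 16 h incubation at 37C without CO2, fluorescent CellTiter-Fluor signal quantified.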

[9] = target: Androgen receptor (Homo sapiens) (UniProt P10275); experiment: qHTS assay to identify small molecule antagonists of the androgen receptor (AR) signaling pathway using the MDA cell line (AID 743042; also: nearly all actives have a fitted effect of over 55% in size)
Summary of the method: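 MDA-kb2 cells (human breast carcinoma, stably carrying an MMTV-luciferase reporter responsive to AR and GR) were plated at 3,000 cells/well and preincubated 5 hr at 37C, then given compound plus R1881 agonist for 16 h. ONE-Glo luminescence was read.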

[10] = qHTS assay to identify small molecule antagonists of the thyroid receptor (TR) signaling pathway (AID 743065); also: nearly all actives have a fitted effect of over 55% in size; also: potency is read from the fitted curve at half-maximal effect
Summary of the method: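 GH3.TRE-Luc rat pituitary cells carrying two TR response elements driving luciferase were plated for 4 h, given compound plus 1 nM T3 (final), and incubated 23.5 h at 37 C. ONE-Glo luminescence measured reporter inhibition; CellTiter-Fluor fluorescence tracked cytotoxicity.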

[11] = tested on: thyroid hormone receptor (rat, GH3 cells); experiment: qHTS assay to identify small molecule agonists of the thyroid receptor (TR) signaling pathway (AID 743066; calls by dose curve)
[12] = qHTS assay to identify small molecule antagonists of the estrogen receptor alpha (ER-alpha) signaling pathway - cell viability counter screen (AID 743074; calls by dose curve;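 also: HEK293 cells carrying ER-alpha-UAS-bla reporter stimulated with 17beta-estradiol; nearly all actives have a fitted effect of over 45% in size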)
[13] = qHTS assay to identify small molecule antagonists of the estrogen receptor alpha (ER-alpha) signaling pathway using the BG1 cell line - cell viability counter screen (AID 743081);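 also: compound given together with 17beta-estradiol as the ER stimulus; series mostly up to about 70 µM; nearly all actives have a fitted effect of over 45% in size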
Aromatase (Homo sapiens) = Aromatase (Homo sapiens) (UniProt P11511); experiment: qHTS assay to identify aromatase inhibitors (AID 743083)
[14] = target: Estrogen receptor (Homo sapiens) (UniProt P03372); experiment: qHTS assay to identify small molecule agonists of the estrogen receptor alpha (ER-alpha) signaling pathway (AID 743075; calls by dose curve;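 also: HEK293 GripTite cells with ER-alpha and UAS-driven beta-lactamase reporter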)
[15] = qHTS assay to identify small molecule antagonists of the estrogen receptor alpha (ER-alpha) signaling pathway using the BG1 cell line (AID 743080; calls by dose curve;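 also: BG1 cells stimulated with 17beta-estradiol alongside compound; series mostly up to about 70 µM; nearly all actives have a fitted effect of over 25% in size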)
Summary of the method: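 Luminescence from a 4×ERE-luciferase reporter in BG1-Luc-4E2 cells served as read-out. Cells, pre-cultured 5 days in stripped-serum phenol-red-free medium, were exposed to compound with 17beta-estradiol co-stimulation for 21.5 h at 37 C.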

[16] = qHTS assay to identify small molecule antagonists of the thyroid receptor (TR) signaling pathway - cell viability counter screen (AID 743064); also: nearly all actives have a fitted effect of over 50% in size; also: potency is read from the fitted curve at half-maximal effect
Summary of the method: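 Same-well viability check: GH3.TRE-Luc cells stimulated with 1 nM T3 alongside test compound for 23.5 h, followed by CellTiter-Fluor fluorescence.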

[17] = target: Estrogen receptor (Homo sapiens) (UniProt P03372); experiment: qHTS assay to identify small molecule antagonists of the estrogen receptor alpha (ER-alpha) signaling pathway (AID 743069; active = well fitted curve in the direction sought with a large enough effect in the signal ratio in the repeat runs, not every such curve was filed as active; the % refers to the signal ratio)
Summary of the method: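 Estradiol-stimulated ER-alpha-UAS-bla HEK293 cells, 18 hr compound exposure at 37C. LiveBLAzer B/G substrate, 2 hr RT, fluorescence read.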

[18] = target: Estrogen receptor (Homo sapiens) (UniProt P03372); experiment: qHTS assay to identify small molecule agonists of the estrogen receptor alpha (ER-alpha) signaling pathway using the BG1 cell line (AID 743079); also: nearly all actives have a fitted effect of over 20% in size

Measured: Potency

Sequence of Estrogen receptor (Homo sapiens) (P03372 whole entry, looked up): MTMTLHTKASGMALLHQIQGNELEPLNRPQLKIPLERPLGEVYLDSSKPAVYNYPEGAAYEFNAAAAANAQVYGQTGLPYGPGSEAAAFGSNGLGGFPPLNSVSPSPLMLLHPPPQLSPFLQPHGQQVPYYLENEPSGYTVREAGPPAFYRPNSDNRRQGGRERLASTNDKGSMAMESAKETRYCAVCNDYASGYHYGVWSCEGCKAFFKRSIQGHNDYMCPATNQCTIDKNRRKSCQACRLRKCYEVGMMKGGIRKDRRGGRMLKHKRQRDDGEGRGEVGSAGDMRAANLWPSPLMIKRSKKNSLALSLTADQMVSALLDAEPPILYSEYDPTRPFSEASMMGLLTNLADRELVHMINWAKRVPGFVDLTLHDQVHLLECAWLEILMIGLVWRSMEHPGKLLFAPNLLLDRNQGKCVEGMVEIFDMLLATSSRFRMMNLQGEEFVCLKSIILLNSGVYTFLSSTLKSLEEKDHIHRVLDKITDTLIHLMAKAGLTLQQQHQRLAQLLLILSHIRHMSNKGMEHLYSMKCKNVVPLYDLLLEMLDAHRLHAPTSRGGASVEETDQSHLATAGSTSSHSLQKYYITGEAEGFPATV
Sequence of Aromatase (Homo sapiens) (P11511 whole entry, looked up): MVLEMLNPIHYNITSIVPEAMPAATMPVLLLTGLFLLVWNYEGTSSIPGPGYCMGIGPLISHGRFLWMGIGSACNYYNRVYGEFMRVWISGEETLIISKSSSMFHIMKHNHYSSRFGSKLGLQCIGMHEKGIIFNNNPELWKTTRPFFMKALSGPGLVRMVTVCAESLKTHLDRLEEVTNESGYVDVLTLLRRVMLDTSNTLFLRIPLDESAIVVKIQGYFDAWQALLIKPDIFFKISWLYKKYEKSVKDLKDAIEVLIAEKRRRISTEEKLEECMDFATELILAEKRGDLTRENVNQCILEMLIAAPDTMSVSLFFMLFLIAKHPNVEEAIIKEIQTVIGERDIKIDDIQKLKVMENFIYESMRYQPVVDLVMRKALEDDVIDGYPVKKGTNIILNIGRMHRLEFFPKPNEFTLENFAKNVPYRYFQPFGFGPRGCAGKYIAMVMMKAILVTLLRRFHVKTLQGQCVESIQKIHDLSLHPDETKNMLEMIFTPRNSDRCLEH
Sequence of Androgen receptor (Homo sapiens) (P10275 whole entry, looked up): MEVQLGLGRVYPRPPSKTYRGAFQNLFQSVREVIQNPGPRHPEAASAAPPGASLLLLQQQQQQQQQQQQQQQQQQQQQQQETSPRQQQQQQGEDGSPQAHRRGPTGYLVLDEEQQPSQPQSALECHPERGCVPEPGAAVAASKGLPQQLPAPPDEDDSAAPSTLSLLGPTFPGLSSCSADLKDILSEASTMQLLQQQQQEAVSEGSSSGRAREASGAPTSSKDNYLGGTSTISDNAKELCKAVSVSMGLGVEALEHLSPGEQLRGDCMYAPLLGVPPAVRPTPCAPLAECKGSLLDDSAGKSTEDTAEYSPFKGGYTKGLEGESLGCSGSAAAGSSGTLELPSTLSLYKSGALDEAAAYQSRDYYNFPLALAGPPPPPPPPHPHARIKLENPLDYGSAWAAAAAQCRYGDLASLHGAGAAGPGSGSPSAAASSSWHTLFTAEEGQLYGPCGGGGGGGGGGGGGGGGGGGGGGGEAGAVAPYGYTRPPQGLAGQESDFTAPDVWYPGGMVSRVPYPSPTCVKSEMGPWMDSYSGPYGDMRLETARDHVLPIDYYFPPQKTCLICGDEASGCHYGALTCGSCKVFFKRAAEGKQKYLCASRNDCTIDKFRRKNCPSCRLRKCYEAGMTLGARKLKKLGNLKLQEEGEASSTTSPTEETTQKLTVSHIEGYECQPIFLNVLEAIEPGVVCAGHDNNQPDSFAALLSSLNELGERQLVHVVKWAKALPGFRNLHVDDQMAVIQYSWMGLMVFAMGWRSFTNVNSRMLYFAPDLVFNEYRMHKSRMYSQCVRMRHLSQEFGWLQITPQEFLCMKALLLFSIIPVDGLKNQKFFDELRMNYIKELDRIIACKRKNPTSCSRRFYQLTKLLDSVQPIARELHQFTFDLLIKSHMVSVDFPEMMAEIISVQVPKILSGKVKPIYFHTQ

CCOc1ccc(C(=O)OCCN(CC)CC)cc1
active: [2] 21.1 µM | [3] 26.6 µM
not listed: [14] | [15] | [16] | [17] | [18]
inactive: all other assays above

CCCCCCCCCCCCN(CCCCCCCCCCCC)CCCCCCCCCCCC
inactive: [1] | [3] | [4] | [8] | [10] | [11] | [12] | [13] | Aromatase (Homo sapiens)

O=C1CC2CC1C1CCCC21 (stereo unspecified)
active: [7] 54.5 µM
not listed: [2] | [16] | [17] | [18]
inactive: all other assays above

NCCc1cnc[nH]1
inactive: [1] | [3] | [4] | [8] | [10] | [11] | [12] | [13] | Aromatase (Homo sapiens)

COC(=O)CCSCCC(=O)OC
inactive: [1] | [3] | [4] | [8] | [10] | [11] | [12] | [13]

COC(=O)[C@@H](N)Cc1ccc(O)c(O)c1
inactive: [1] | [4] | [6] | [7] | [8] | [9] | [11] | [12] | Aromatase (Homo sapiens)
active: [3] 33.5 µM | [16] 21.1 µM | [10] 23.7 µM

CCOC(=O)C(=O)OCC
not listed: [2] | [5] | [6] | [7] | [9] | [16]
inactive: all other assays above

Cc1cc2c(cc1S(N)(=O)=O)S(=O)(=O)CCC2
not listed: [4] | [5] | [6] | [7] | [9]
inactive: all other assays above

COc1ccc(CCN(C)CCCC(C#N)(c2cc(OC)c(OC)c(OC)c2)C(C)C)cc1OC (stereo unspecified)
active: [3] 29.8 µM | [16] 29.8 µM
inactive: [1] | [4] | [8] | [11] | [12] | Aromatase (Homo sapiens)

O=c1n(CCO)c(=O)n(CCO)c(=O)n1CCO
not listed: [2] | [5] | [6] | [7] | [9]
inactive: all other assays above
